An excerpt weighted towards active compounds, which were near 3.4% of everything screened.
FBW7 activator: human FBW7 E3 ligase activation, primary screen; AlphaScreen FBW7–phospho-cyclin E peptide binding, activator screen; Q969H0; AID 1259310; 650,000 compounds, 0.13% hits; normalized activity (activation), % at 26.1 µM; in the data active means normalized activity above about 1.9%;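 further: purified mutant Fbw7 with reduced substrate affinity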
TEAD-YAP block: TEAD-YAP interaction inhibition; HEK-TIYL cells, TEAD-Gal4/YAP UAS-luciferase luminescence; inhibition, % at 9.12 µM; 640,000 compounds, 1.4% hits; in the data active means inhibition above about 32%;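 further: 0% = median of test compound wells and 100% = reference inhibitor wells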
MITF inh: inhibitors of human MITF; O75030; 650,000 compounds, 0.91% hits; AlphaScreen MITF homodimerization, bead proximity signal; inhibition, % at 2.6 µM; in the data active means inhibition above about 50%;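 further: 0% = vehicle wells with protein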
Target sequence (O75030 whole entry, looked up): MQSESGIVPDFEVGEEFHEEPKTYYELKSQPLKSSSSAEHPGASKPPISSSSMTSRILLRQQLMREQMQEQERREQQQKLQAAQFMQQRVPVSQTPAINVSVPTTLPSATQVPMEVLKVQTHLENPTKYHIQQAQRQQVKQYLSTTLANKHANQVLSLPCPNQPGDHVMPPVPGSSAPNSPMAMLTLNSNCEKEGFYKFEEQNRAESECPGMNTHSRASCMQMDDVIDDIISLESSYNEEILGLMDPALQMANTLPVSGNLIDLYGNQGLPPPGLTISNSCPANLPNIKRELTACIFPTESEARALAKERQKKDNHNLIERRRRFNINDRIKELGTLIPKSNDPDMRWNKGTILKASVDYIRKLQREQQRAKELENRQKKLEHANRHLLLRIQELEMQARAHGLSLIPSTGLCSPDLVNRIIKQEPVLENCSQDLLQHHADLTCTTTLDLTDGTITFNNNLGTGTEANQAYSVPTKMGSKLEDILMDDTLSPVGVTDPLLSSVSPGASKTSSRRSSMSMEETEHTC
GPR151 activ: activates the human receptor GPR151 | activation, % at 11.2 µM | Q8TDV0 | PathHunter beta-arrestin GPR151 cells, luminescence | AID 1508602 | 650,000 compounds, 1% hits; in the data active means activation above about 4.9%;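 further: 0% = median of compound wells and 100% = cells with positive control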
MITF inh conf: confirmation of human MITF inhibitors. shares compounds with MITF inh. AlphaScreen MITF homodimerization, biotin/His-MITF beads. inhibition, % at 2.6 µM. 4,700 compounds, 16% hits;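 active means inhibition above a cutoff derived from the DMSO control wells, cut at about 28% in these data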;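 further: 0% = MITF dimer wells with DMSO only; inhibitors lower the bead chemiluminescence by keeping MITF from dimerizing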
AlphaScreen DR: AlphaScreen optical interference, dose response counter-screen. AlphaScreen optical interference counterscreen, cell-free. 480 compounds, 6% hits. shares compounds with MITF inh. IC50, µM; call rule not given here
AlphaScreen intf2: AlphaScreen optical interference, counter-screen; shares compounds with MITF inh; LysRS AlphaScreen counterscreen, signal interference, triplicate; inhibition, % at 2.6 µM; 4,700 compounds, 7.6% hits; AID 1259376;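 active means inhibition above a cutoff derived from the DMSO control wells, cut at about 30% in these data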
* = called active by the depositor; i = inactive; / = no result shown.

SMILES | FBW7 activator | TEAD-YAP block | MITF inh | GPR151 activ | MITF inh conf | AlphaScreen intf2 | others
CCOC(=O)c1cnc(SC2CC(=O)N(c3ccc([N+](=O)[O-])cc3)C2=O)nc1N (stereo unspecified) | 0 | -1 | 3 | 0 | / | /
FC(F)(F)c1ccccc1CN1CCN(Cc2ccccc2Br)CC1 | 0 | 8 | 62* | -2 | 5 | 26
CC(C(O)c1ccccc1)N(C)CC(=O)Nc1c2c(nc3ccccc13)N(C)CC2 (stereo unspecified) | 0 | -1 | 67* | 0 | 13 | 27
CCOC(=O)C1=CNC2=C(C(=O)CC(c3ccccc3)C2)C1C(=O)OCC (stereo unspecified) | 0 | 9 | -5 | 1 | / | /
Fc1ccc(C2CCN(Cc3ccncc3)CC2)cc1 | 0 | 17 | 60* | 0 | 0 | 13
COc1cc(OC)cc(C(=O)N2CCN(Cc3cccnc3)CC2)c1 | 0 | 24 | 66* | -2 | 8 | 18
COc1cccc(CN2CCN(C3CCCC3)CC2)c1 | 0 | -4 | 65* | 1 | -7 | -3
O=C1N[C@@H](Cc2ccc(O)cc2)C(=O)N2CCN(C(=O)NCc3ccccc3)C[C@H]12 | 0 | 4 | 64* | -2 | 69* | -1 | AlphaScreen DR=>6.5
Brc1ccc(OCCOc2ccc(/C=N/n3cnnc3)cc2)cc1 | 0 | 3 | -1 | 0 | / | /
COc1ccc(OCC(=O)OCC(=O)COC(=O)COc2ccc(OC)cc2)cc1 | 0 | 4 | 77* | -1 | 11 | 6
CCN1CCN(Cc2cccc(Oc3ccccc3)c2)CC1 | 0 | 3 | 66* | -1 | 4 | -3
CCNc1nc(Oc2ccc(=O)[nH]n2)nc(SC)n1 | 0 | 2 | 8 | 1 | / | /
CC1CCC(C(C)C)C(OC(=O)CSC2=NCCN2)C1 (stereo unspecified) | 1 | 3 | 17 | 0 | / | /
CCc1cc2c(cc3c(=O)n(CC(=O)N(CC)Cc4ccccc4)ncn32)s1 | 0 | 2 | 71* | 1 | 13 | 9
COCCN1COc2c(cc(Cl)c3cccnc23)C1 | -1 | -5 | 66* | -1 | 48* | 92*
O=C(CCc1ccccc1)NC(=S)Nc1ccc(S(=O)(=O)N2CCOCC2)cc1 | 0 | 3 | 8 | 0 | / | /
O=C(CCl)Nc1ccc(N2CCCCC2)cc1 | 0 | 15 | -13 | 2 | / | /
Cc1nnc2c(NC3CCN(Cc4ccccc4)CC3)nc3ccccc3n12 | 0 | -2 | -23 | -1 | / | /
CC(C)NC(=O)c1cccc(NC(=O)Nc2ccc(-c3ncnc4[nH]cc(Cl)c34)cc2)c1 | 1 | 6 | 78* | 0 | 88* | -19 | AlphaScreen DR=>6.5
c1ccc(COc2ccc(OCCCn3ccnc3)cc2)cc1 | 0 | 54* | 79* | -6 | 6 | 18
O=c1cc(-c2cccs2)oc2ccc(O)cc12 | -1 | -12 | 7 | -3 | / | /
O=S(=O)(c1ccc(Cl)cc1)n1c(SCc2csc(-c3ccc(Cl)cc3)n2)nc2ccccc21 | 0 | -4 | 3 | -1 | / | /
c1ccc(Oc2cccc(OCCCCN3CCNCC3)c2)cc1 | 0 | -16 | 77* | -1 | 3 | 13
CC1CN(Cc2ccc(C(F)(F)F)cc2)CC(C)O1 (stereo unspecified) | 0 | 8 | 55* | -1 | 1 | 4
CCOC(=O)c1cccc(NC(=O)CSc2nccn3nc(-c4ccccc4OC)cc23)c1 | 1 | 7 | 27 | -1 | / | /
SMILES | FBW7 activator | TEAD-YAP block | MITF inh | GPR151 activ | MITF inh conf | AlphaScreen intf2 | others
CNC(=O)c1cc(S(=O)(=O)N2CCOCC2)c(Cl)cc1Cl | 0 | 7 | 2 | 1 | / | /
O=C(Cn1cc2c(n1)CCCC2)N1CCCCC1 | 0 | -8 | 4 | 0 | / | /
Cc1cc(C)nc(/N=C(\N)Nc2ccc([N+](=O)[O-])cc2C)n1 | 0 | -1 | 0 | 2 | / | /
Cc1cc2ncn(C(=O)c3ccccc3)c2cc1C | 0 | -3 | i | 1 | / | /
Cc1ccc(-n2c3c(cc(C(=O)Nc4cccnc4)c2=O)C(=O)CC(C)(C)C3)cc1 | 0 | -5 | 7 | 1 | / | /
CCOc1cc2[nH]c(=O)n(CCCCCC(=O)NCCOC)c(=O)c2cc1OCC | 1 | -2 | 21 | -1 | / | /
O=C(Nc1ccc2c(c1)OCO2)c1cnc(NCCN2CCOCC2)s1 | 0 | -9 | 52* | -2 | 2 | 10
CC(=O)c1cccc(-c2nc(C)cc(Nc3ccc(N4CCOCC4)cc3)n2)c1 | 0 | -4 | 9 | 0 | / | /
COC(=O)C1=C(C)n2nnnc2NC1c1cc2ccccc2o1 (stereo unspecified) | 0 | 11 | 77* | 1 | 10 | 18
